# A selection: hits, their analogues and other compounds. The true share with any hit is near 7.6%.
# RORgamma inh – ROR gamma (mouse) transcription inhibition | Drosophila S2 Gal4-RORgamma UAS-luciferase reporter, 20 h | Potency, µM (highest dose often 53.6 µM), most hits filed as inhibitors | 310,000 tested, 5.4% active | AID 2551; also: nearly all actives have a fitted effect of over 60% in size
# Target sequence (P51450 whole entry, looked up, the tested form may be a part): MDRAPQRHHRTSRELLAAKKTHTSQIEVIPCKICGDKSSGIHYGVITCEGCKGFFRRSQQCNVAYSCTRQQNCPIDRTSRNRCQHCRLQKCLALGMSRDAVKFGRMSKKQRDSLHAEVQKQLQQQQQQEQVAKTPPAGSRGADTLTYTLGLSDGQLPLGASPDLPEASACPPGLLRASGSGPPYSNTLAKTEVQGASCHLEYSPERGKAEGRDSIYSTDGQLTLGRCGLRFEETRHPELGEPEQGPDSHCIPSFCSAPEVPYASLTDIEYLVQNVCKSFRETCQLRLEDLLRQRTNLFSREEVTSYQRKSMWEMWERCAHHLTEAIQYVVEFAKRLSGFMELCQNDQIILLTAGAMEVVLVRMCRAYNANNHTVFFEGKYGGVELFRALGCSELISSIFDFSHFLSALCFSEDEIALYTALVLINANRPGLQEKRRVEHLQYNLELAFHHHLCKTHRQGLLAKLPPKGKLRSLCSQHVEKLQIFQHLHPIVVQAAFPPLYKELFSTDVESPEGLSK
#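 Luminescence from a UAS-regulated Photinus luciferase reporter in stably transfected Drosophila Schneider cells is measured; decreased signal marks ROR gamma inhibition. Fusion expression is induced by 700 uM copper sulfate for 20 hr.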
# VP16 counter – inhibits Gal4-VP16 luciferase reporter, ROR gamma counter-screen. Drosophila S2 Gal4-VP16 UAS-luciferase, luminescence, 20 h. Potency, µM (doses to about 53.6 µM), usual class: inhibitors. 310,000 tested, 3.5% active;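 also: Gal4-VP16 expression switched on by copper sulfate through the metallothionein promoter; nearly all actives have a fitted effect of over 50% in size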
# Giardia kill – Giardia lamblia killing | activity change, % at 7.66 µM, hits read low | 340,000 tested, 0.15% active | Giardia lamblia trophozoite viability; in the data active = activity change below about -80%; inconclusive = between about -30% and that limit;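 also: parasites exposed to compound for two days anaerobically before the ATP read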
#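 Luminescence from cellular ATP indicates surviving trophozoites (100 cells/well) following 48 hrs anaerobic compound treatment at 37 deg C; signal develops 15-30 min at room temperature.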
# p53 reactivation – re-activators of mutant p53 | H1299 p53-A138V BP100-luciferase reporter, luminescence, 24 h | Potency, µM (titrated, usually from 92.2 µM), actives largely listed as activators | 320,000 tested, 0.063% active | AID 504706; also: nearly all actives have a fitted effect of over 45% in size
#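 H1299 (p53-null), stable ts p53-A138V + BP100-Luc; 1000 cells/well, Opti-MEM/10% FBS; cpd 4 pt, 1:5; 24 h, 37 deg C, 5% CO2; detection reagent 10 min RT; luminescence.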
# BRCA1 expr up – increases BRCA1 expression | Potency, µM (top dose mostly 46.1 µM), usual class: activators | MCF7-BRCA1-FFLuc reporter, luminescence, 48 h; response scale: scaled: vehicle 0%, 10 µM genistein 100% | 380,000 tested, 1.1% active | AID 624202; also: nearly all actives have a fitted effect of over 80% in size
#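 Luminescence from a BRCA1-driven firefly luciferase in MCF7 cells was the read-out, taken 15 min after substrate addition following 48 h compound exposure at 37 °C. Data were normalized to a 10 microM genistein control and DMSO vehicle.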
# ELG1 DNA repair – inhibitors of ELG1-dependent DNA repair in HEK293T cells | HEK293T ELG1-luciferase reporter, luminescence, 16 h; DNA damage induced by 5-fluorouridine | Potency, µM (doses to about 46.1 µM), usual class: inhibitors | 330,000 tested, 2.3% active | AID 504467; also: nearly all actives have a fitted effect of over 55% in size
#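 5-Fluorouridine DNA damage + compound/DMSO, 2,000 cells/well, 16 h, 37 °C/5% CO2. ONE-Glo, 30 min RT, luminescence. Readout = decrease in reporter signal.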
# Numbers stand for hits; n = inactive; u = inconclusive; x = no result shown; [ ] = dose if it differs, or a comment. Unless noted, calls follow the shape of the dose curve; as a rule, active = well fitted curve in the direction sought with a large enough effect; inconclusive = small, poorly fitted or top-dose-only effect, or another doubt; inactive = no such curve, though single readings can be large; an effect the other way counts as inactive or inconclusive.
SMILES,RORgamma inh,VP16 counter,Giardia kill,p53 reactivation,BRCA1 expr up,ELG1 DNA repair
CC1(C)Cc2c(sc(NC(=O)COc3cccc4ccccc34)c2C#N)C(C)(C)N1,8.9µM,5µM,n,n,n,u
CC(=O)/C(=N/Nc1ccccc1)Sc1nnc(CCc2ccccc2)n1-c1ccccc1,n,n,n,n,n,n
COc1cc([N+](=O)[O-])ccc1NC(=S)NC(=O)CC(C)(C)C,10µM,n,n,n,n,n
COc1cc(OC)cc(C(=O)NNC(=S)NC(=O)c2cccnc2)c1,11µM,n,n,n,n,n
COc1ccc(CN2CCN(C(=O)C3CCC(CNS(=O)(=O)c4ccc(C)cc4)CC3)CC2)c(OC)c1OC (stereo not given),n,n,n,n,n,11.6µM
Cc1ccc(-c2csc3n[nH]c(=S)n23)cc1,2.51µM,8.91µM,n,n,n,n
O=C(N/N=C/c1cc(Cl)cc([N+](=O)[O-])c1O)c1cc(-c2ccccn2)nc2ccccc12,5.6µM,10µM,n,n,n,u
CN1CCCN(Cc2nc(-c3ccc(Cl)cc3)no2)CC1,n,n,n,n,13µM,u
CN(C)c1ccc(-c2ccc3ncnc(N4CCNCC4)c3c2)cc1,n,n,x,x,x,x
Cc1cc(C)c2c(NC(=S)NC(=O)c3ccccc3)n[nH]c2n1,5.62µM,u,n,n,n,n
COc1ccc(N(CC(=O)Nc2cccc(C)c2)S(=O)(=O)c2ccc(C)cc2)cc1OC,n,n,n,n,n,n
CCc1ccc(Cn2nnc(C(=O)NCc3ccccc3OC)c2N)cc1,n,n,n,n,n,n
CN(C)c1ccc(-c2ccncc2)cc1,n,n,x,n,x,u
CCn1cc(/C=N\NC(=O)c2ccc(F)cc2)cn1,u,n,n,n,n,n
O=C(Nc1nc(-c2ccc(S(=O)(=O)N3CCCCCC3)cc2)cs1)c1ccccc1,n,n,n,n,n,7.3µM
O=C(Nc1nccs1)c1ccc2sc([C@H]3C[C@H](O)[C@@H](CO)O3)nc2c1,x,x,x,x,13µM,x
CCCCOC(=O)NS(=O)(=O)c1sc(CC(C)C)cc1-c1ccc(Cn2c(CC)nc3c(C)cc(C)nc32)cc1,x,x,x,n,x,13µM
O=C(Nc1nc2ccccc2n1CCN1CCOCC1)c1ccc(Cl)cc1,0.4µM,2.8µM,n,n,n,n
COc1ccc(CNC(=O)C(c2cccs2)N(Cc2ccco2)C(=O)Cc2cccs2)cc1 (stereo not given),u,n,n,n,n,15µM
Cc1ccc(S(=O)(=O)N2CCN(CC(=O)N/N=C/c3ccccc3OCC(=O)O)CC2)cc1,n,n,n,n,n,n
Cc1ccc(S(=O)(=O)NNc2ccccc2)cc1,n,n,n,n,n,n
CC1=CC(C)(C)Nc2ccc(C)cc21,n,n,n,n,n,n
CCCCCCCCCCCCCCCCCC(=O)OCC(O)CO (stereo not given),n[10 µM],n,x,x,x,x
O=C(O)c1ccc(/C=C2\COc3ccccc3C2=O)cc1,7.1µM,6.3µM,n,u,n,u
COc1cc2c(=O)n(CCCN3CCOCC3)c(=S)[nH]c2c(OC)c1OC,n,n,n,n,n,n
SMILES,RORgamma inh,VP16 counter,Giardia kill,p53 reactivation,BRCA1 expr up,ELG1 DNA repair
CCN(CC)CCn1c(NC(=O)c2ccc(Cl)cc2)nc2ccccc21,2µM,2.51µM,n,n,n,u
CC(=O)CSc1ccc(-c2nc3cc(C)c(C)cc3[nH]2)cn1,n,n,u,n,n,n
CC(C)(C)c1cc(NC(=O)CCl)n(-c2ccccc2)n1,u,u,n,n,n,n
C=CCc1c(C)nc(SC)nc1Nc1ccc(C(C)=O)cc1,n,n,n,u,n,7.3µM
CNC(=S)N/N=C(\C)c1ccc(C)c(C)c1,1.8µM,5µM,n,n,n,u
O=C(NC(=S)NCc1ccccc1)C1CCCCC1,1.6µM,7.1µM,n,n,n,n
CCCCc1ccc(NC(=O)N2CCNC(=O)C2CC(=O)Nc2ccsc2C(=O)OC)cc1 (stereo not given),n,n,n,n,n,23µM
C=C(C)CSc1nncn1/N=C/c1ccc(OC)cc1,n,n,n,u,7.94µM,u
Cc1cc(-c2nc3ncccc3o2)ccc1NC(=O)c1ccc([N+](=O)[O-])o1,x,x,n,x,n,x
Cn1c(N)c(S(=O)(=O)N2CCCC2)c(=O)n(C)c1=O,n,n,n,n,n,n
CC(C)Cc1ccc(C(=O)Nc2ccc(Cc3ccncc3)cc2)o1,u,n,n,n,n,20.6µM
CC(C)CNS(=O)(=O)c1ccc(CCC(=O)N2CCN(Cc3ccc4c(c3)OCO4)CC2)cc1,u,n,n,n,n,9.2µM
COc1cccc(/C(C#N)=C/c2c(-c3ccc(Cl)cc3)nc3c(C)cccn23)c1,n,n,n,n,n,15µM
CC(C)(C)c1ccc(C2CC2C(=O)N/N=C\c2ccc[nH]2)cc1 (stereo not given),10µM,6.31µM,n,n,n,u
COc1cc(OC)cc(C(=O)NC(=S)Nc2cccnc2)c1,n,n,n,n,n,n
CC(N)c1csc(Nc2cc(Oc3ccccc3)ncn2)n1 (stereo not given),x,x,x,x,n,x
O=C(Cc1ccccc1)c1ccc(N2CCOCC2)cc1,x,x,n,x,11µM,x
COc1cc(C(=O)NCc2ccccc2)ccc1OC(F)F,n,n,n,n,n,n
CCOc1ccc(N=C2NC(=O)S/C2=C\c2ccc(N(C)C)cc2)cc1,n,n,n,u,3.16µM,u
CCN(CC)CCNC(=O)Cn1cnc2sc(C)c(S(=O)(=O)N3CCN(c4ccccc4OC)CC3)c2c1=O,n,n,n,n,n,n
CCOc1ccc(N(C(=O)c2cnsn2)C(C(=O)NC2CCCCC2)c2ccncc2)cc1 (stereo not given),u,n,n,n,n,n
COC(=O)NC(=S)Nc1ccc(Oc2ccc(Cl)cc2)c(Cl)c1,4.5µM,5µM,n,n,n,n
COC(=O)c1sccc1NC(=O)CSc1nnnn1-c1ccccc1C,n,n,n,n,n,18µM
OC1CCN(CC(O)C(F)(F)F)CC1 (stereo not given),n,n,n,n,n,n
O=C(Cc1ccc(Cl)cc1)N/N=C/c1c(Cl)cccc1Cl,n[10 µM],n,u,n,n,u
O=C(NCCc1c[nH]c2ccccc12)C1CCC(Cn2c(=S)[nH]c3ccccc3c2=O)CC1 (stereo not given),7.08µM,12.6µM,n,n,n,u
CCN(CC)c1ccc(NC(=S)NC(=O)c2cccs2)cc1,3.2µM,5µM,n,n,u,u

# Assay outcomes from PubChem BioAssay.
